Laboratory results taken from PubChem BioAssay (NCI).
This is part of a sample that, as a whole, favours compounds with a hit. Of some 83,000 tested, about 20% had one in any assay.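 96-well plates, one dose, 48 hours. Percent growth reported; active if below 10.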 Active and inactive are the calls of the source.

What was measured:
Assay in all cases: NCI-60 one-dose screen, 48 h (100 = growth as untreated, 0 = no growth, -100 = all killed)
Details in all cases: 10 µM unless noted
[1] = test system: NCI-H23 lung
[2] = test system: NCI-H226 lung
[3] = test system: NCI-H322M lung
[4] = test system: HOP-62 NSCLC
[5] = test system: NCI-H460 lung
[6] = test system: NCI-H522 lung
[7] = test system: 786-0 renal
[8] = test system: COLO 205 colon
[9] = test system: DU-145 prostate
[10] = test system: K-562 leukemia
[11] = test system: MALME-3M melanoma
[12] = test system: MDA-MB-231 breast
[13] = test system: RXF 393 renal
[14] = test system: SF-268 CNS
[15] = test system: SF-295 CNS
[16] = test system: SF-539 CNS
[17] = test system: UACC-257 melanoma
[18] = test system: M14 melanoma

Measured: growth

O=C(O)CSc1ccc(NCc2oc(CO)cc(=O)c2O)cc1
inactive: [1] 99.9% | [2] 94.8% | [3] 110% | [4] 105% | [5] 110% | [6] 89.3% | [7] 96.6% | [8] 106% | [9] 110% | [10] 89% | [11] 99.6% | [12] 97.2% | [13] 110% | [14] 107% | [15] 106% | [16] 92.2% | [17] 105% | [18] 74.6%

O=C(c1ccccc1)C(CCc1ccccn1)CCc1ccccn1
inactive: [1] 106% | [2] 104% | [3] 117% | [4] 93.1% | [5] 110% | [6] 89.5% | [7] 98.4% | [8] 105% | [9] 101% | [10] 96.2% | [11] 82.4% | [12] 99.5% | [13] 120% | [14] 101% | [15] 110% | [16] 103% | [17] 109% | [18] 93.7%

CN(C)CC(=O)c1ccc2cc(Br)c3ccccc3c2c1
active: [6] 9.3%
inactive: [1] 74.1% | [2] 88.1% | [3] 75.7% | [4] 83.2% | [5] 59.4% | [7] 47.4% | [8] 74.1% | [9] 77.8% | [10] 38.5% | [11] 106% | [12] 76.4% | [13] 72.2% | [14] 77.6% | [15] 82.8% | [16] 79.5% | [17] 66% | [18] 77.2%

CC(C)c1ccc(-c2cnc3nonc3n2)cc1
inactive: [1] 56.2% | [2] 77.5% | [3] 65.8% | [4] 57.7% | [5] 70.5% | [6] 20% | [7] 10.6% | [8] 38.1% | [9] 30.9% | [11] 61.2% | [12] 38.5% | [13] 37.7% | [14] 62.4% | [15] 48.9% | [16] 14.5% | [17] 52%
active: [10] 6.39% | [18] 7.59%

COc1nccc2c(Sc3ccccc3)nc(N)nc12
inactive: [1] 98.8% | [2] 103% | [3] 110% | [4] 113% | [5] 109% | [6] 88.1% | [7] 88.9% | [8] 117% | [9] 104% | [10] 93% | [11] 137% | [12] 100% | [13] 117% | [14] 105% | [15] 103% | [16] 119% | [17] 111% | [18] 118%

O=C(Nc1cccc(-n2ccc3c(NC(=O)c4ccccc4)nccc32)c1)c1ccc(N2CCOCC2)c(C(F)(F)F)c1
active: [4] 7.08% | [5] 9.44% | [6] -22.8% | [7] -12.3% | [8] -23.4% | [10] 5.25% | [13] -59.8% | [15] -15.4%
inactive: [1] 28.1% | [2] 33.5% | [3] 27% | [9] 18.7% | [11] 53.4% | [12] 20.8% | [14] 24.2% | [16] 11.9% | [17] 58% | [18] 38.6%

O=S(=O)(Cc1ccc(Cl)cc1Cl)c1ccc(Cl)cc1
inactive: [1] 50.2% | [2] 69.3% | [3] 50.3% | [4] 36.5% | [5] 18.4% | [7] 30.2% | [9] 41% | [10] 10.5% | [11] 58% | [12] 49.8% | [14] 67.8% | [16] 12.7% | [17] 77.4%
active: [6] -5.62% | [8] 8.87% | [13] -15.6% | [15] 2.18% | [18] 9.79%

OC(COCc1ccccc1)COCc1ccccc1
inactive: [1] 110% | [2] 106% | [3] 112% | [4] 106% | [5] 112% | [6] 100% | [7] 108% | [8] 110% | [9] 122% | [10] 99.3% | [11] 105% | [12] 108% | [13] 119% | [14] 115% | [15] 108% | [16] 110% | [17] 97.9% | [18] 103%

COc1cc([N+](=O)[O-])cc(OC)c1OC
inactive: [1] 107% | [2] 112% | [3] 109% | [4] 110% | [5] 109% | [6] 83.8% | [7] 104% | [8] 127% | [9] 115% | [10] 101% | [11] 97.8% | [12] 112% | [13] 124% | [14] 110% | [15] 110% | [16] 114% | [17] 114% | [18] 108%

COc1cc(NC(=O)CSc2nc3ccc(Cl)cc3c(=O)n2Cc2ccccc2)cc(OC)c1OC
active: [16] -6.78%
inactive: [1] 76.8% | [2] 46.4% | [3] 82.3% | [4] 91.3% | [5] 64.7% | [6] 57.7% | [7] 58.5% | [8] 83.2% | [9] 72% | [11] 61.2% | [12] 44.6% | [13] 30.7% | [14] 59.3% | [15] 84.1% | [17] 70% | [18] 73.4%

COc1cc(C2CC(c3ccccc3)=NN2C=O)ccc1Oc1ccnc2cc(Cl)ccc12 (centres undefined)
inactive: [1] 36.7% | [2] 46.6% | [3] 100% | [4] 74.2% | [5] 73.8% | [6] 42.7% | [7] 79.9% | [8] 101% | [9] 77.9% | [10] 51.1% | [11] 52.7% | [12] 74.6% | [13] 98.9% | [14] 65.6% | [15] 43.3% | [16] 79.8% | [17] 31.6% | [18] 54.9%

COc1cc(C2CC(c3ccc(Cl)cc3)=NN2C(C)=O)ccc1Oc1nc2c(c(=O)n(C)c(=O)n2C)n1C (centres undefined)
active: [17] -8%
inactive: [1] 84.2% | [2] 76.8% | [3] 72.9% | [4] 98.7% | [5] 88.1% | [6] 92.5% | [7] 111% | [8] 102% | [9] 65.2% | [10] 101% | [11] 100% | [12] 85.8% | [13] 86.8% | [14] 56.8% | [15] 62.6% | [16] 102% | [18] 67.8%

Nc1cc(C(=O)O)cc(C(=O)O)c1
inactive: [1] 108% | [2] 108% | [3] 102% | [4] 98.1% | [5] 112% | [6] 91% | [7] 96.8% | [8] 99% | [9] 145% | [10] 96.6% | [11] 92.8% | [12] 102% | [13] 128% | [14] 115% | [15] 113% | [16] 103% | [17] 110% | [18] 98.9%

COc1ccc(/C=C(\C#N)c2cc(OC)c(OC)c(OC)c2)cc1
active: [1] 1.46% | [2] -8.11% | [5] 7.57% | [6] 5.56% | [8] -69.7% | [9] -1.75% | [16] 8.76% | [18] 8.3%
inactive: [3] 42.8% | [4] 24.1% | [7] 18.2% | [11] 69.1% | [12] 38.4% | [13] 48.7% | [14] 27% | [15] 14.1% | [17] 65.7%

S=C(S)Oc1cccc2cccnc12
inactive: [1] 106% | [2] 102% | [3] 95.2% | [4] 110% | [5] 107% | [6] 88.9% | [7] 103% | [8] 111% | [9] 105% | [10] 90.8% | [11] 90.9% | [12] 111% | [13] 119% | [14] 109% | [15] 110% | [16] 118% | [17] 108% | [18] 105%

COC(=O)c1ccc2c(c1)nc(-c1cc3ccccc3[nH]c1=O)n2-c1cc(C(C)(C)C)[nH]n1
inactive: [1] 44.7% | [2] 90.4% | [3] 77% | [4] 66.5% | [5] 45.4% | [7] 33.3% | [8] 71.6% | [9] 83.7% | [10] 32.2% | [11] 96.2% | [12] 68.4% | [13] 89.9% | [14] 72.8% | [15] 93.8% | [16] 92.6% | [17] 78.5% | [18] 58.2%
active: [6] -2.05%

C=CCOC(=O)C1=C(C)NC2=C(C(=O)CCC2)C1c1ccc(F)cc1 (centres undefined)
inactive: [1] 92.4% | [2] 89.9% | [3] 95.6% | [4] 85.9% | [5] 106% | [6] 82.4% | [7] 99.9% | [8] 103% | [9] 113% | [10] 96.3% | [11] 111% | [12] 98% | [13] 111% | [14] 106% | [15] 102% | [16] 102% | [17] 92.8% | [18] 96.1%
